# Source: PMC4336329 (PLoS ONE, 2015)
# About 14,000 (4.5%) of roughly 310,000 compounds showed an effect of 50% or more. Effects have a minus sign here. The list comes from a sample in which strong results are over-represented; it also holds similar structures and randomly drawn compounds.
# Target: human ether-à-go-go-related gene (hERG) potassium channel (human, UniProt Q12809)
# Assay: primary screen, population patch clamp on CHO cells stably expressing hERG; higher = less effect of the substance
# 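Further: peak tail current of the secondary pulse compared with the same well before compound.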
# Sequence of human ether-à-go-go-related gene (hERG) potassium channel (Q12809 whole entry, looked up): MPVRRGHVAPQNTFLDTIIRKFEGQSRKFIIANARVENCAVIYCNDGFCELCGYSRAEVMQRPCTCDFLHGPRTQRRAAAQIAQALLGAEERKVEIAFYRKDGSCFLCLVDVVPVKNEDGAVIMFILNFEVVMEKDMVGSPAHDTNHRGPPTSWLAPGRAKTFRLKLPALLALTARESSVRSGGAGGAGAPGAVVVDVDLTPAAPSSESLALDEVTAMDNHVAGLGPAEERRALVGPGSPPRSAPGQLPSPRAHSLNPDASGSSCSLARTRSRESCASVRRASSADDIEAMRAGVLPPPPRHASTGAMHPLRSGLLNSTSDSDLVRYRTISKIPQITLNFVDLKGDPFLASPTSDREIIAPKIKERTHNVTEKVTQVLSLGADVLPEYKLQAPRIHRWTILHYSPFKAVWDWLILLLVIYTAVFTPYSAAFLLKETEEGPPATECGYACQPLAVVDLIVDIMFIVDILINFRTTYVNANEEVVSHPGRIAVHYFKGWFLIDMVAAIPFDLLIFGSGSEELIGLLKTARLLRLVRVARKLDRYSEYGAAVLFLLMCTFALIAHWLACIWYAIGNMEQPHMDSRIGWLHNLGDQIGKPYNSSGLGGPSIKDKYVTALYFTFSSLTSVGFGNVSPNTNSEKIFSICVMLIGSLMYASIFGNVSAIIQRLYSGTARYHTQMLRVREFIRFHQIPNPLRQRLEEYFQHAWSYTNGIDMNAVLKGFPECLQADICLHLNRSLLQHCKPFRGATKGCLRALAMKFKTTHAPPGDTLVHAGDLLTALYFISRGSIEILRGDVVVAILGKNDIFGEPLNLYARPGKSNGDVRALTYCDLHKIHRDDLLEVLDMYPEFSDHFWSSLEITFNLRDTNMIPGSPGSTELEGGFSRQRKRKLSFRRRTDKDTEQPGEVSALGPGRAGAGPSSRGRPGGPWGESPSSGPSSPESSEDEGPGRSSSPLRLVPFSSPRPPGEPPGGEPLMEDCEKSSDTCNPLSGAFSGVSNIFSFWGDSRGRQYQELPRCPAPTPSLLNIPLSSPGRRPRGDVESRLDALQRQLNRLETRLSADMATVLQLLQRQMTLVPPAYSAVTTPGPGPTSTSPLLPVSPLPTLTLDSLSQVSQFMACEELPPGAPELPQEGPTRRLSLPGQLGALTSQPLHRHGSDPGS
row,Compound,"hERG current change (%, negative = inhibition) at 10uM [%]"
1,Cc1cccc(N(Cc2ccc(Cl)cc2)S(C)(=O)=O)c1,21.1
2,Cc1ccc(NC(=O)C2CCN(C(=O)[C@@H]3Cc4ccccc4CN3)CC2)c(C)c1,-41.4
3,CCC(C)(C)NC(=O)C(c1ccncc1)N(Cc1ccc(C)cc1)C(=O)c1csnn1 (centres unmarked),-14.1
4,Br.CCCCn1c(=N)n(CCOc2ccc(C)cc2)c2ccccc21,-73.1
5,COc1ccc(C2/C(=C(/O)c3ccc(Br)cc3)C(=O)C(=O)N2C)cc1 (centres unmarked),-12.7
6,CN1C(C(=O)NCc2ccccc2)CC2Cn3c(nc4ccccc43)C21 (centres unmarked),-0.69
7,O=S(=O)(c1ccc(Cl)cc1)c1nc(-c2ccco2)oc1N1CCCCC1,-7.91
8,O=C(CN1CCCC1)Nc1ccc(Cl)cc1C(F)(F)F,0.32
9,CCOC(=O)c1ccc(NC(=S)NCCCN2CCN(C3CCCCC3)CC2)cc1,-53.7
10,CCOCCCNc1ncnc2c1nc1n2CCCC1,17.2
11,Cc1cc(C)c(NS(=O)(=O)c2ccc3c(c2)NC(=O)C(C)C(=O)N3)c(C)c1 (centres unmarked),2.12
12,COc1ccc(N2C(=O)CC(N3CCCC4CCCCC43)C2=O)cc1 (centres unmarked),1.28
13,CCOc1cc(Br)ccc1S(=O)(=O)NCc1ccccc1,-30.3
14,CCOC(=O)c1ccc(NC(=S)NCCCN2CCCCC2)cc1,-42
15,N=c1c2c(ncn1Cc1ccco1)Oc1cc(O)ccc1C2c1ccccc1 (centres unmarked),-74.1
16,O=[N+]([O-])c1ncn(C23CC4CC(CC(C4)C2)C3)n1,-8.76
17,Cc1ccc2c(CN(C)Cc3cccc(Cl)c3)cc(=O)oc2c1C,12
18,Nc1nc(CN2CCN(c3ccccc3F)CC2)nc(Nc2ccccc2)n1,-57.1
19,OC(CNCCc1ccccc1)COc1ccc(OCC(O)CNCCc2ccccc2)cc1 (centres unmarked),1.24
20,CCOC(=O)c1c(CN(CC)CC)oc2cc(Br)c(O)cc12,-79.8
21,CC(=O)c1cccc(N(C(=O)CNC(=O)c2ccco2)C(C(=O)NC2CCCC2)c2ccc(C)o2)c1 (centres unmarked),6.93
22,CC(C)(C)n1nnnc1C(c1cccnc1)N1CCN(C(=O)c2ccco2)CC1 (centres unmarked),-15.1

row,Compound,"hERG current change (%, negative = inhibition) at 10uM [%]"
1,Cc1cc(NC(=O)c2ccc(Cl)cc2)n(-c2ccccc2)n1,-1.41
2,CSc1nc(SC)c2c3c(oc2n1)COC(C)(C)C3,7.86
3,Cc1cc(S(=O)(=O)N2CCC(N3CCCCC3)CC2)ccc1-n1cnnn1,-1.17
4,CCN(CC(=O)Nc1ccc2c(c1)OCCO2)Cc1nc2cc(Cl)ccc2c(=O)[nH]1,-29
5,O=C1C=C(NCc2ccccc2)C2(CCCCC2)O1,0.0967
6,Cc1ccc2cc(CNC(C)C)c(=O)[nH]c2c1,-9.38
7,COCCCN(C(C)=O)c1nc(-c2ccc(OC)cc2)cs1,-16.5
8,Cc1sc2ncnc(NCCc3ccc(S(N)(=O)=O)cc3)c2c1C,12.6
9,Cc1cccc(N2CCN(C(=O)C3CC(=O)N(C4CCCC4)C3)CC2)c1C (centres unmarked),-57.9
10,Cc1c(NC=C(C#N)C#N)c(=O)n(-c2ccccc2)n1C,35.5
11,CCN(C(=O)CSc1nc(-c2cccs2)nc2ccccc12)C1CCS(=O)(=O)C1 (centres unmarked),-95.6
12,CN(Cc1ccc(F)cc1)C(=O)c1cccc(OCc2ccccc2)c1,-16.9
13,CN(C)CCCN(C(=O)C1COc2ccccc2O1)c1nc2cc3c(cc2s1)OCO3.Cl (centres unmarked),-64.4
14,Cc1cc(C)nc(NC(=O)c2c(F)c(F)c(F)c(C(=O)Nc3cc(C)cc(C)n3)c2F)c1,-8.14
15,COc1ccc(CN2CCNC(=O)C2CC(=O)NCCCn2nnc3ccccc32)cc1C (centres unmarked),-2.87
16,O=S(=O)(c1cc(C(F)(F)F)ccc1Cl)N1CCN(c2ccccn2)CC1,-26.3
17,COc1ccc(N2CCN(C(=O)COC(=O)CCOc3ccc(C)cc3)CC2)cc1,9.09
18,O=c1cc(CSc2nnc(-c3cccs3)n2Cc2ccccc2)nc2sc3ccccc3n12,-53.5
19,COc1ccc(S(=O)(=O)N2CCCCCC2)cc1C(=O)N(C)CCOc1ccc(Cl)cc1,-47.7
20,CC(=O)Nc1ccc(CN2CCCC(CO)(Cc3cccc(Cl)c3)C2)cc1 (centres unmarked),-39.2
21,CCOC(=O)C1C(=O)C=C(c2ccc(NS(C)(=O)=O)cc2)CC1c1ccco1 (centres unmarked),-80.3
22,CNC(=O)c1ccccc1NC(=O)C1CC(=O)N(c2ccc(OC)cc2)C1 (centres unmarked),-12.3
